Data: the supplement of paper PMC11537057
Where a name gives a salt, the structure may show the parent alone. Out of some 1,700 compounds screened, about 15 (0.9%) showed activity.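 The calls were made as follows: active = infection cut by 80% or more with cell growth above 90% in both runs; inactive = the rest.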 For the sample, actives were picked, then their nearest neighbours and some compounds at random.

tested on: HSV-1 strain 17 YFP-ICP4 in A549; assay: HSV-1 infection relative to DMSO (ICP4-YFP per H2B-RFP signal); higher = more viral infection (less antiviral activity), active = hit call of the paper; conditions: 10 µM; 48 h; MOI: 0.1
Procedure: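 Selleck FDA-approved library (L1300) screened in duplicate at 10 µM on A549 H2B-mRuby cells in 384-well plates, infected with HSV-1 strain 17 YFP-ICP4 at MOI 0.1 one hour before drug addition. Imaged after 2 days at 37°C. Cell growth (H2B-RFP) and infection (ICP4-YFP) are expressed as % of DMSO-treated wells. Hits: growth >90% and infection <20% of DMSO.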

SMILES	HSV-1 infection
CCCCCCCCCC(=O)N[C@H]1[C@H](Oc2c3cc4cc2Oc2ccc(cc2Cl)[C@@H](O[C@@H]2O[C@H](CO)[C@@H](O)[C@H](O)[C@H]2NC(C)=O)[C@@H]2NC(=O)[C@H](NC(=O)[C@@H]4NC(=O)[C@H]4NC(=O)[C@@H](Cc5ccc(c(Cl)c5)O3)NC(=O)[C@H](N)c3ccc(O)c(c3)Oc3cc(O)cc4c3)c3ccc(O)c(c3)-c3c(OC4O[C@H](CO)[C@@H](O)[C@H](O)[C@@H]4O)cc(O)cc3[C@@H](C(=O)O)NC2=O)O[C@H](CO)[C@@H](O)[C@@H]1O (stereo not given in full) [Teicoplanin]	89% (inactive)
CN(C)Cc1ccc(S(=O)(=O)n2ccc(/C=C/C(=O)NO)c2)cc1 [Resminostat]	64.2% (inactive)
C1=N/C2=N/c3ccc(OCCN4CCCC4)c(c3)COC/C=C/COCc3cccc(c3)C(=C1)N2 [Pacritinib (SB1518)]	22.2% (inactive)
COc1ccc(CN(C(=O)[C@@H](N)Cc2c(C)cc(C(N)=O)cc2C)[C@@H](C)c2ncc(-c3ccccc3)[nH]2)cc1C(=O)O [Eluxadoline]	97.4% (inactive)
O=C(NC[C@H]1CN(c2ccc(N3CCOCC3=O)cc2)C(=O)O1)c1ccc(Cl)s1 [Rivaroxaban]	110% (inactive)
N.N.O=C([O-])C[O-].[Pt+2] [Nedaplatin]	87% (inactive)
N#C[C@@H]1CCCN1C(=O)CNC12CC3CC(CC(O)(C3)C1)C2 [Vildagliptin (LAF-237)]	103% (inactive)
O[C@@H](COc1cccc2ncccc12)CN1CCN(C2c3ccccc3[C@@H]3[C@H](c4ccccc42)C3(F)F)CC1 (stereo not given in full)	75.2% (inactive)
CC[C@@H]1C(=O)N(C)c2cnc(Nc3ccc(C(=O)N[C@H]4CC[C@H](N5CCN(CC6CC6)CC5)CC4)cc3OC)nc2N1C(C)C [Volasertib (BI 6727)]	29.3% (inactive)
CO[C@@]1(NC(=O)CSC[C@@H](N)C(=O)O)C(=O)N2C(C(=O)O)=C(CSc3nnnn3C)CS[C@@H]21 [Cefminox Sodium]	110% (inactive)
Cc1cc(C)c2c(c1)[C@@H](N(Cc1cc(C(F)(F)F)cc(C(F)(F)F)c1)c1nnn(C)n1)CCCN2C[C@H]1CC[C@H](C(=O)O)CC1	88.1% (inactive)
C#CCN[C@@H]1CCc2ccccc21 [Rasagiline Mesylate]	98.1% (inactive)
C[C@H]1CN(C[C@H](Cc2ccccc2)C(=O)NCC(=O)O)CC[C@@]1(C)c1cccc(O)c1 [Alvimopan dihydrate]	104% (inactive)
CN1CCN(CCOc2cc(OC3CCOCC3)c3c(Nc4c(Cl)ccc5c4OCO5)ncnc3c2)CC1 [Saracatinib (AZD0530)]	38.7% (inactive)
COc1nc2ccc(Br)cc2cc1[C@@H](c1ccccc1)[C@@](O)(CCN(C)C)c1cccc2ccccc12 [Bedaquiline]	114% (inactive)
COc1nc2ccc(Br)cc2cc1[C@@H](c1ccccc1)[C@@](O)(CCN(C)C)c1cccc2ccccc12 [Bedaquiline fumarate]	111% (inactive)
Cc1cn(-c2cc(NC(=O)c3ccc(C)c(Nc4nccc(-c5cnccn5)n4)c3)cc(C(F)(F)F)c2)cn1 [Radotinib]	34.8% (inactive)
C[N+](C)(C)CCO.O=C([O-])C(O)C(O)C(=O)O (stereo not given) [Choline bitartrate]	97.1% (inactive)

SMILES	HSV-1 infection
C[C@H](NC(=O)[C@@H](Cc1ccc2ccccc2c1)NC(=O)[C@@H](C)N)C(=O)N[C@@H](Cc1c[nH]c2ccccc12)C(=O)N[C@H](Cc1ccccc1)C(=O)N[C@@H](CCCCN)C(N)=O	97.6% (inactive)
Cn1ncc(Cl)c1-c1cc(C(=O)N[C@H](CN)Cc2cccc(F)c2)sc1Cl	52.8% (inactive)
CN(C)N(C)C(=O)[C@@]1(Cc2ccccc2)CCCN(C(=O)[C@@H](Cc2c[nH]c3ccccc23)NC(=O)C(C)(C)N)C1 [Anamorelin]	97% (inactive)
CN1CCc2nc(C(=O)N[C@@H]3C[C@@H](C(=O)N(C)C)CC[C@@H]3NC(=O)C(=O)Nc3ccc(Cl)cn3)sc2C1 [Edoxaban tosylate Monohydrate]	124% (inactive)
CN1CCc2nc(C(=O)N[C@@H]3C[C@@H](C(=O)N(C)C)CC[C@@H]3NC(=O)C(=O)Nc3ccc(Cl)cn3)sc2C1 [Edoxaban]	115% (inactive)
Cc1ccccc1-c1cc(N2CCN(C)CC2)ncc1N(C)C(=O)C(C)(C)c1cc(C(F)(F)F)cc(C(F)(F)F)c1 [Netupitant]	114% (inactive)
CC(=O)Oc1c(C)c(C)c2c(c1C)CCC(C)(CCC[C@H](C)CCC[C@H](C)CCCC(C)C)O2 (stereo not given in full) [Vitamin E Acetate]	116% (inactive)
CC(=O)Oc1ccccc1C(=O)O.CC(=O)Oc1ccccc1C(=O)O.NC(N)=O [Carbasalate Calcium]	90.3% (inactive)
CNS(=O)(=O)C[C@H]1CC[C@H](N(C)c2[nH]cnc3nccc2-3)CC1	102% (inactive)
Cc1cc(S(=O)(=O)O)c2c(C)ccc(C(C)C)cc1-2 [Sodium gualenate]	93% (inactive)
COc1ccc(C[C@@H]2c3cc(OC)c(OC)cc3CC[N@+]2(C)CCC(=O)OCCCCCOC(=O)CC[N@@+]2(C)CCc3cc(OC)c(OC)cc3[C@H]2Cc2ccc(OC)c(OC)c2)cc1OC [Cisatracurium Besylate]	90.4% (inactive)
NC(=O)[C@@H]1CC[C@@H]2CN1C(=O)N2OS(=O)(=O)O [Avibactam sodium]	116% (inactive)
CN(C)c1ccc2nc3ccc(=[N+](C)C)cc-3sc2c1 [Methylene Blue]	3.01% (active)
COc1cc(S(=O)(=O)O)ccc1O [Sulfogaiacol]	93.8% (inactive)
N#CC1(c2ccc(NC(=O)c3cccnc3NCc3ccncc3)cc2)CCCC1	91.6% (inactive)
CCCCc1nc2cc(/C=C/C(=O)NO)ccc2n1CCN(CC)CC [Pracinostat (SB939)]	44.1% (inactive)
C[C@@H](O)[C@@H]1NC(=O)[C@H](CCCCN)NC(=O)[C@@H](Cc2c[nH]c3ccccc23)NC(=O)[C@H](Cc2ccccc2)NC(=O)[C@@H](NC(=O)[C@H](N)Cc2ccccc2)CSSC[C@@H](C(=O)N[C@H](CO)[C@@H](C)O)NC1=O [Octreotide Acetate]	93.8% (inactive)
